In PubChem BioAssay (NCI):
This is part of a sample that, as a whole, favours compounds with a hit. Of some 83,000 tested, about 20% had one in any assay.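 A percent growth of 40 corresponds to 60% growth inhibition; 0 means no net growth; -100 means all cells died. Active threshold: below 10.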 Calls of active or inactive are those of the source.

Each compound was assayed on MDA-MB-468 breast (assay: NCI-60 one-dose screen, 48 h (100 = growth as untreated, 0 = no growth, -100 = all killed)). Details: 10 µM unless noted.
For `COC(=O)c1c2c(c(C)[n+]([O-])c1C)C(=O)C=C(NCc1cccc(OC)c1)C2=O`, the growth was -67.8% (active). For `Cc1ccc(Nc2nccc(N(C)c3ccc4c(C)n(C)nc4c3)n2)cc1S(N)(=O)=O`, the growth was 34.1% (inactive). For `Cc1ccc2nc3nc4ccc[nH]c4cc3c2c1`, the growth was -57.7% (active). In the case of `CC(=O)O[C@H]1[C@@H]2OC(=O)C(CSc3ccccc3)[C@@H]2C[C@H]2O[C@]2(C)CC/C=C(\C)CCC[C@@H]1C` (some centres undefined), the growth is reported as -10% (active). For `Cc1cc(C)n(CC(=O)Nc2ccc(-c3nc4ccccc4s3)cc2)n1`, the growth was -3.57% (active). With `O=C(Nc1ccc(Br)cc1)Nc1nc2ccc([N+](=O)[O-])cc2s1` the growth was -29% (active). `Cc1ccc2c(n1)C(=O)C(Cl)=C(Nc1ccccc1C(=O)OC(C)(C)C)C2=O` was tested, and the growth was -76.5% (active). With `Clc1ccc(-c2cnc3c(-c4ccnc(N5CCNCC5)c4)cnn3c2)cc1` the growth was 16.3% (inactive). For `CN(C)CCCn1c2c(c3cnccc3c1=O)C(=O)c1ccccc1-2`, the growth was -1.59% (active). With `O=C(Nc1cccc(-n2cc(-c3ccncc3)c(-c3cc(O)cc(Cl)c3)n2)c1)c1ccc(N2CCOCC2)c(C(F)(F)F)c1` the growth was 26% (inactive). With `COc1ccc2c(c1)c(=O)oc1c(C)c(OCC(C)=O)ccc12` the growth was 88.5% (inactive). `N#Cc1c(-c2ccc(F)cc2)cc(-c2c[nH]c3ccccc23)nc1-c1c[nH]c2ccccc12` was tested, and the growth was 99.3% (inactive). In the case of `O=C1C(=O)c2c(nc3ccc(Br)cn23)-c2ccccc21`, the growth is reported as -58% (active). With `CN1CCN(Cc2ccc(NC(=O)c3cncc(C#Cc4cnc(N)c5ncccc45)c3)cc2Cl)CC1` the growth was 85.4% (inactive). `Cc1cc(-c2noc(C(F)(F)F)n2)ccc1N1CCN(c2cc(C(=O)N(C)C)no2)CC1` was tested, and the growth was 15.2% (inactive). For `COc1cc(/C=C/C(=O)N2CCN(C(=O)/C=C/c3ccccc3)CC2)cc(OC)c1OC`, the growth was 107% (inactive). For `c1ccc2c(c1)Cc1ccccc1N2CCN1CCCCC1`, the growth was 99.4% (inactive). `COc1ccc(-c2c(C)nn3c(NCCN4CCOCC4)cc(C)nc23)cc1OC` was tested, and the growth was 96.3% (inactive). `CCCCCCCCCCCCCCCCS(=O)(=O)Nc1cc(C(=O)NN)cc(C(=O)NN)c1` was tested, and the growth was 45.2% (inactive). For `CN(C)c1ncnc2c1ccn2C1OC(CO)C(O)C1O` (centres undefined), the growth was -64.3% (active). For `CCNC(=O)N1CCc2c(Cl)c3c(c(OC)c2[C@@H]1[C@H]1OCc2c1ccc(OC)c2OC)OCCO3`, the growth was -8.07% (active). `O=C(Oc1ccccc1[N+](=O)[O-])C1CCCN1C(=O)OCc1ccccc1` (centres undefined) was tested, and the growth was 97.3% (inactive). For `O=C(Nc1ccc(CN2CCOCC2)cc1)c1ccc(-c2cc(Cl)ccc2Cl)o1`, the growth was -56.1% (active). With `COc1cc2cc(Oc3ccc(NC(=O)c4cccc(C(F)(F)F)c4)cc3)c(C)nc2cc1OC` the growth was 9.35% (active).
